A selection: hits, their analogues and other compounds. The true share with any hit is near 3.7%.
HTT promoter inh – HTT promoter inhibition; HEK293 HTT promoter firefly luciferase reporter, 24 h; Potency, µM (doses to about 57.5 µM), usual class: inhibitors; 0.93% of 48,000 active; also: nearly all actives have a fitted effect of over 50% in size
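HEK293 luciferase promoter-reporter cells (2,500/well) plated 24 h, then compounds added at up to 57.5 uM final for 24 h at 37 °C. Firefly luminescence by Dual-Glo, normalized to vehicle (0%) and zero RLU (-100%).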
HTT-AS act – activates huntingtin-antisense promoter activity | 0.24% of 48,000 active | AID 1508624 | HEK293 HTT-AS promoter firefly luciferase reporter, 24 h; response scale: percent change from vehicle, -100% = no light | Potency, µM (doses to about 57.5 µM), actives largely listed as activators; also: nearly all actives have a fitted effect of over 55% in size
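Luminescence was read after Dual-Glo reagent and a 10 min room-temperature incubation. Values were normalized to vehicle (0% activity) and zero RLU (-100% activity). Reporter HEK293 cells had been exposed to compounds (up to 57.5 uM final) for 24 h.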
DRV1 agonist – activates human resolvin D1 receptor GPR32; O75388; CHO-K1 GPR32 beta-arrestin PathHunter luminescence, 90 min; zero percent set by DMSO-only wells; activation, % at 76.9 µM; 2.5% of 48,000 active; AID 1346428;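 active = activation of at least 60% and not above a set upper limit, about 1 call in 100 departs from these limits; inconclusive = activation of 40% to 60%, or above that upper limit; inactive = activation under 40%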
Target sequence (O75388 whole entry, looked up): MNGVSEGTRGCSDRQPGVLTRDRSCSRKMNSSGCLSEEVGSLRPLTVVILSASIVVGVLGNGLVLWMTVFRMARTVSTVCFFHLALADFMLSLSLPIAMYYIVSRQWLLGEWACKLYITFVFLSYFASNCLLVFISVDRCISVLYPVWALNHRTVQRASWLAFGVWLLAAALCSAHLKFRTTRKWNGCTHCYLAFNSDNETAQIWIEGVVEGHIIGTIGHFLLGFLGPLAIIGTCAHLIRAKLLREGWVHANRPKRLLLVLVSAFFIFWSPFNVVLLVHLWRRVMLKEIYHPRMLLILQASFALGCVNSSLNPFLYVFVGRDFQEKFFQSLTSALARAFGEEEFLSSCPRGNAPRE
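PathHunter beta-arrestin recruitment in CHO-K1 cells stably expressing ProLink-tagged GPR32. Cells were exposed to compound for 90 min at 37 C, then chemiluminescence was read after 1 h detection at ambient temperature; DMSO served as basal control.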
Large screens that a line does not name were inactive; ! = not active in a repeat. Unless noted, calls follow the shape of the dose curve; as a rule, active = well fitted curve in the direction sought with a large enough effect; inconclusive = small, poorly fitted or top-dose-only effect, or another doubt; inactive = no such curve, though single readings can be large; an effect the other way counts as inactive or inconclusive.

O=C(Nc1cc(-c2nc3ccccc3o2)ccc1Cl)c1cccc2c(Cl)cccc12	HTT-AS act inconclusive
COc1ccc(Nc2oc(-c3ccc(COc4ccccc4)o3)nc2C#N)cc1	DRV1 agonist inconclusive
C=C1C(=CC=C2CCC[C@]3(C)[C@@H]([C@H](C)CCCC(C)(C)O)CC[C@@H]23)C[C@@H](O)C[C@@H]1O	none (no result: DRV1 agonist)
Oc1c(C(c2ccc(Cl)cc2Cl)N2CCN(c3ccccc3)CC2)sc2nc(-c3ccco3)nn12 (stereo unspecified)	none
CC1CCN(c2nc3ccc(C(=O)NCc4ccc(Cl)cc4)cc3s2)CC1	HTT promoter inh 0.251µM
O=C(O)C(=O)Nc1cccc(C2=NN=N[N]2)c1	none (no result: DRV1 agonist)
C[C@@H]1[C@H](C)CC[C@]2(C(=O)O)CC[C@]3(C)C(=CC[C@@H]4[C@@]5(C)C[C@@H](O)[C@H](O)[C@@](C)(CO)[C@H]5CC[C@]43C)[C@@H]12	none (no result: DRV1 agonist)
COc1cccc(CNC(=O)CN2N=C(c3ccc(C)cc3)CCC2=O)c1	none
Cc1ccc(CNC(=O)CSc2n[nH]c(-c3ccc(F)cc3)n2)cc1	none
Cc1ccc(-c2nc3n(n2)C(=O)CC(c2ccc(C)cc2)S3)cc1 (stereo unspecified)	none
O=C(COc1ccccc1[N+](=O)[O-])Nc1ccc(-c2nc3ccccc3s2)cc1	HTT-AS act inconclusive
CCC[C@H](Nc1nc(-c2ccc(NC(=O)NCC)c(OC)c2)ncc1C)c1cccnc1	HTT promoter inh inconclusive (no result: DRV1 agonist)
Cc1[nH]c2ccccc2c1C1(O)C(=O)N(Cc2ccccc2Cl)c2ccccc21 (stereo unspecified)	DRV1 agonist 105.1
COc1ccc(C(=O)NCCc2sc(-c3ccc(F)cc3)nc2C)cc1OC	HTT promoter inh inconclusive
Cc1ccc(Cl)cc1NC(=O)c1ccc2snnc2c1	DRV1 agonist 85.3
Cc1cc(N=Nc2ccc(S(=O)(=O)Nc3ccccn3)cc2)c(N)cc1O	none (no result: HTT-AS act, DRV1 agonist)
c1ccc(CNc2nc(N3CCOc4ccccc43)nc3c2CCCC3)cc1	none (no result: DRV1 agonist)
O=c1cc(-c2ccccc2F)[nH]c2cc3c(cc12)OCO3	none (no result: HTT promoter inh, HTT-AS act)
Cc1n[nH]c(C)c1CCc1nc2c3ccccc3nc(SCC(=O)Nc3ccc(F)cc3)n2n1	DRV1 agonist 72.0
O=C(Nc1cc(-c2nc3cc(Cl)ccc3o2)ccc1Cl)c1cccc2ccccc12	HTT-AS act 17.8µM
O=C(Nc1cc(Cl)cc(Cl)c1)c1ccc(F)c(S(=O)(=O)NCc2ccccc2Cl)c1	HTT promoter inh inconclusive
O=C(C[C@@H]1CC=CCCC(=O)O[C@H](c2ccccc2)CNC1=O)NCc1ccc(Cl)cc1	none (no result: DRV1 agonist)
Cc1cccc(NC(=O)Nc2ccc(F)cc2)n1	HTT-AS act inconclusive
Cc1c(NC(=O)c2sc3ccccc3c2Cl)cccc1-c1nc2ccccc2o1	none (no result: HTT promoter inh, HTT-AS act)
C[C@@H]1O[C@@H](O[C@H]2CC[C@@]3(C)[C@H](CC[C@@H]4[C@H]3C[C@@H](O)[C@]3(C)[C@@H](C5=CC(=O)OC5)CC[C@]43O)C2)C[C@H](O)[C@@H]1O[C@H]1C[C@H](O)[C@H](O[C@H]2C[C@H](O)[C@@H](O)[C@@H](C)O2)[C@H](C)O1 (stereo in doubt)	HTT promoter inh inconclusive (no result: DRV1 agonist)
COC(=O)c1cc(Nc2nc3ccccc3nc2NS(=O)(=O)c2ccc(C)cc2)ccc1Cl	DRV1 agonist 98.8
CCc1ccc2nc(N3CCN(C(=O)C4CC4)CC3)sc2c1	HTT-AS act inconclusive
O=C(Nc1ccccc1)c1ccc(Cl)c(S(=O)(=O)Nc2ccccc2)c1	HTT-AS act inconclusive, DRV1 agonist 91.4
COc1ccc(-c2cc(C(F)(F)F)nc(NCc3ccccc3)n2)cc1	none
COCCCNC(=O)Cn1c(=O)n(-c2cccc(C)c2)c(=O)c2c1c1cc(C)ccc1n2C	none
C[C@H]1O[C@@H](O[C@H]2CC[C@@]3(C)[C@H](CC[C@@H]4[C@@H]3C[C@@H](O)[C@]3(C)[C@@H](C5=CC(=O)OC5)CC[C@]43O)C2)C[C@H](O)[C@@H]1O[C@H]1C[C@H](O)[C@H](O[C@H]2C[C@H](O)[C@H](O[C@@H]3O[C@H](CO)[C@@H](O)[C@H](O)[C@H]3O)[C@@H](C)O2)[C@@H](C)O1	HTT-AS act inconclusive, DRV1 agonist 76.2
COc1ccc(-c2nc(C)c(CCNC(=O)c3c(F)cccc3F)s2)cc1	DRV1 agonist 80.3
O=C(Nc1c(C(=O)N2CCN(c3ccccc3)CC2)oc2ccccc12)c1ccc(Br)o1	none
CCCCN(C)C(=O)C1CCCN(c2ncnc3onc(C)c23)C1 (stereo unspecified)	HTT promoter inh 1.78µM
O=C(Nc1cccc(Cl)c1)c1ccc(F)c(S(=O)(=O)N2CCC3(CC2)OCCO3)c1	HTT promoter inh inconclusive
Cc1ccc(Cl)c(OCC(O)CNC(C)(C)C)c1 (stereo unspecified)	none
COc1cccc(Cn2c(=O)n(CCc3ccccc3)c(=O)c3c2c2cc(OC)ccc2n3C)c1	none
Cc1cc(O)c2ccccc2c1O	HTT promoter inh inconclusive, DRV1 agonist 80.6

Screening results (PubChem)
